Rows were chosen to be rich in hits. Some 3.2% of all compounds tested hit in one or more screens of this group.
GDH-TPI inh = inhibits GDH-TPI coupling enzymes, artifact for Mtb FBA screen. inhibition, % at 4.8 µM. GDH-TPI coupled enzyme counterscreen, NADH absorbance. 360,000 compounds, 1.2% hits. AID 588335; in the data active = inhibition above about 30%;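 note: 0% = DMSO wells and 100% = wells lacking the enzyme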
SSB-PriA inh = inhibitors of Klebsiella pneumoniae PriA binding to SSB C-terminal tail. AlphaScreen SSBct-PriA binding, biotinylated peptide. inhibition, % at 33 µM. 430,000 compounds, 0.6% hits. AID 1272365; in the data active = inhibition mostly above about 37%, no sharp cut-off; inactive = mostly below about 20%;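 note: plate controls were negative control peptide for no effect and reference peptide for full effect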
Mtb FBA inh = inhibitors of M. tuberculosis fructose-bisphosphate aldolase | P9WQA3 | purified M. tuberculosis FBA, fluorescence read-out | inhibition, % at 1 µM | 360,000 compounds, 2.3% hits; in the data active = inhibition above about 27%;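 note: 0% = vehicle and 100% = reference inhibitor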
Target sequence (P9WQA3 whole entry, looked up): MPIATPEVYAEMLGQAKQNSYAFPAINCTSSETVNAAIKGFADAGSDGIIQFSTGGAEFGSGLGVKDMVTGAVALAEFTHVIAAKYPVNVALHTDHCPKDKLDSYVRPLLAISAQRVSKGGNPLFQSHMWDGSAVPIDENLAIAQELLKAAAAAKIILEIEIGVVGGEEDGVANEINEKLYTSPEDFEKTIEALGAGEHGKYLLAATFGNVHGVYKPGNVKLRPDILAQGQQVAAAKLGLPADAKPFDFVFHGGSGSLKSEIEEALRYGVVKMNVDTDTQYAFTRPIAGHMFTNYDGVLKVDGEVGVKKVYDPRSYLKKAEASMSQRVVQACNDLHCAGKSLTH
Mtb UGM inh = inhibitors of M. tuberculosis UDP-galactopyranose mutase; 320,000 compounds, 0.06% hits; inhibition, % at 10 µM; P9WIQ1; purified UGM, fluorescence polarization probe displacement; AID 504406; in the data active = inhibition above about 10%, passing the limit was not always enough; inconclusive = no clear call, values can overlap the other calls
Mtb bLac sens = beta-lactam sensitization of Mtb H37Rv. inhibition, % at 25 µM. AID 434955. M. tuberculosis H37Rv growth with meropenem, percent inhibition. 330,000 compounds, 0.27% hits; call rule not given here;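 note: growth measured after seven days incubation then overnight dye step; 0% = bacteria only wells and 100% = bacteria with antibiotic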
Rv3671c inh = inhibitors of M. tuberculosis serine protease Rv3671c; inhibition, % at 5.96 µM; 320,000 compounds, 0.048% hits; AID 2606; in the data active = inhibition above about 38%;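 note: extracellular domain of Rv3671c used as enzyme; 0% = enzyme with DMSO and 100% = no enzyme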
Target sequence (P9WHR9 whole entry, looked up, the tested form may be a part): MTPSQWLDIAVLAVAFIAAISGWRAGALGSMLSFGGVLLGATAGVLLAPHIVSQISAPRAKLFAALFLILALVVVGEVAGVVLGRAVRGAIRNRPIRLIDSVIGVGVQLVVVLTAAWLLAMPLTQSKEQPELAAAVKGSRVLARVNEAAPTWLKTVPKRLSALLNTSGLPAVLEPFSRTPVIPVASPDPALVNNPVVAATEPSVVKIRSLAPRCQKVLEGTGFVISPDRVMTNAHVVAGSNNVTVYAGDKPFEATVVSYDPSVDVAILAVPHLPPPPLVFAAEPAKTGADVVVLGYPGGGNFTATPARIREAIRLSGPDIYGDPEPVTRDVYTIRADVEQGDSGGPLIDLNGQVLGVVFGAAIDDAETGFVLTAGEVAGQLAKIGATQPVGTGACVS
* = called active by the depositor; i = inactive; ? = inconclusive; / = not tested or not shown; + = active, no number.

SMILES | GDH-TPI inh | SSB-PriA inh | Mtb FBA inh | Mtb UGM inh | Mtb bLac sens | Rv3671c inh
COc1cc(/C=N/N=C2/NC(=O)C(CC(=O)O)S2)ccc1OCc1ccc(Cl)cc1 (stereo not given) | 50.6* | / | -4.7 | 1.7 | 46.2 | -0.3
COc1cc2c(cc1OC)C(C)=NC1(CCCCC1)C2 | 14.7 | 4.5 | 185.7* | -0.8 | -10.5 | -2.4
O=C(Cn1cnc2c(-c3ccccc3)csc2c1=O)Nc1ccc2c(c1)OCO2 | / | -12.0 | / | / | / | /
O=C(NCC(=O)N1CCC[C@H](Cc2nc(-c3ccccc3F)no2)C1)c1ccccc1 | / | 0.0 | / | / | / | /
Cn1c(=O)c2[nH]c(NN=Cc3ccc(F)cc3)nc2n(C)c1=O | 28.9 | -15.9 | -0.8 | / | / | /
CC1(C)CC(=O)c2cc(OCC(=O)NCCN3CCCc4ccccc43)ccc2O1 | 6.7 | 0.8 | 18.2 | -2.3 | -3.7 | 5.6
Cc1cnc(C(=O)Nc2nc(-c3ccccn3)cs2)cn1 | / | 119.5* | / | / | / | /
CC(=O)Nc1ccc(C2=CSC3=NCCN23)cc1 | / | 5.0 | / | / | / | /
CCOC(=O)c1cnc2cc(C)ccn2c1=O | 31.4* | 4.5 | 124.4* | -2.2 | 1.3 | -9.2
O=C(Nc1ccc(O)cc1)/C(=C\C=C\c1ccccc1)NC(=O)c1ccccc1 | 74.0* | 1.1 | 1.4 | -2.5 | -6.8 | -4.2
Cc1ccc(C(=O)N/C(=C\C=C\c2ccccc2)C(=O)NCc2ccco2)cc1 | 35.9* | 2.8 | 3.6 | 1.0 | 12.3 | -10.2
N#CC1(NC(=O)COC(=O)c2nccnc2N)CCCCC1 | 10.2 | -3.6 | 164.8* | 2.2 | -14.1 | -1.6
O=C(Nc1ccc(-c2nc3ccccc3o2)c(O)c1)c1cc(-n2cnnc2)ccc1Cl | 42.5* | -19.4 | 13.1 | -1.9 | 7.6 | -3.3
CCn1cc(/C=C(\NC(=O)c2ccc(OC)cc2)C(=O)NCCCn2ccnc2)c2ccccc21 | 37.2* | / | -4.5 | / | / | /
COC(=O)/C=C1/SC(=NNC(=O)c2ccc(Cl)cc2Cl)NC1=O | / | 1.1 | / | / | / | /
OCCCN=c1cc(-c2ccccc2)oc2ccc(Cl)cc12 | 48.6* | 2.1 | 0.1 | -1.2 | 86.7 | 2.7
Cc1c(NS(=O)(=O)c2cc(C(=O)NCC3CCCO3)cc(Cl)c2Cl)c(=O)n(-c2ccccc2)n1C (stereo not given) | -1.0 | -0.2 | -0.4 | 0.1 | -3.3 | 6.8
CC(=O)c1cc2cc(O)ccc2o1 | 17.4 | 1.4 | + | 4.0 | -8.6 | 1.5
CCCc1cc(=O)oc2c3c(cc(OCC(=O)NCCCn4ccnc4)c12)OC(C)(C)CC3 | 15.7 | 12.9 | 169.7* | -1.1 | -3.0 | 3.3
O=C(/C=C/c1ccc2c(c1)OCO2)N1CCN(c2ccccc2F)CC1 | 18.3 | -9.6 | 3.2 | -1.1 | -5.8 | -2.3
O=C(N/N=C/c1c(O)n(-c2ccccc2Cl)c(=O)c2ccccc12)C1COc2ccccc2O1 (stereo not given) | 15.1 | / | 34.4* | -0.6 | 6.0 | 15.9
O=C(CSc1nnc(-c2ccccn2)n1Cc1ccco1)c1ccc(-c2ccccc2)cc1 | 28.3 | 49.1* | -2.0 | 1.3 | -4.6 | -13.6
CC1CCN(C(=O)CSc2nnc(Cc3ccccc3)o2)CC1 | 1.0 | -3.9 | -1.6 | 1.3 | -3.5 | 2.7
Cc1cc[n+](-c2[nH]c(=O)sc2/C=N/N=C(\[O-])c2ccncc2)cc1C | 34.8* | / | -4.4 | -1.1 | 99.2 | 10.5
COc1ccccc1/C=C/C(=O)NCC(=O)N=Nc1c(O)[nH]c2ccccc12 | 35.6* | -32.0 | 4.0 | 6.0 | 2.1 | -8.5
SMILES | GDH-TPI inh | SSB-PriA inh | Mtb FBA inh | Mtb UGM inh | Mtb bLac sens | Rv3671c inh
O=C(NCc1ccc(C(F)(F)F)cc1)c1ccc(Nc2nn3c(=O)c4ccccc4nc3s2)cc1 | / | -1.0 | / | / | / | /
CCOC(=O)NN=C(C)c1cccs1 | / | -14.4 | / | / | / | /
Cc1ccc(-c2cc(-c3ccco3)c(C#N)c(=O)[nH]2)cc1 | 25.9 | -9.0 | 123.7* | 0.2 | -6.1 | 1.4
O=c1[nH]c(-[n+]2ccccc2)c(/C=N/N=C(\[O-])c2ccccc2)s1 | 57.0* | / | -9.6 | 1.2 | -15.1 | 1.1
COc1ccccc1N1CCN(Cc2ccc(O)c3ncccc23)CC1 | 4.7 | 73.0* | -1.1 | -0.6 | 72.1 | 0.9
Cc1cc(=O)oc2c3c(cc(OCC(=O)NCCCn4ccnc4)c12)OC(C)(C)CC3 | 12.5 | -8.1 | + | 1.7 | -5.1 | 1.9
Nc1ccc2ccc3cccc[n+]3c2c1 | 10.4 | -4.9 | -5.0 | 62.5* | -0.1 | -16.1
O=C1NC(=NN=Cc2ccco2)SC1Cc1ccc(F)cc1 (stereo not given) | / | -7.7 | / | / | / | /
COc1ccc(C)cc1Nc1n[n+](-c2ccccc2)c(-c2cc(OC)c(OC)cc2Br)s1 | 1.7 | 57.6* | 0.6 | 1.5 | 87.7 | -5.6
COc1ccc(C(=O)N[C@H](C(=O)Nc2nc3c(s2)CCCC3)C(C)C)cc1 | -2.2 | 3.8 | + | -0.1 | 61.5 | -0.5
Cc1ccc(C)c(S(=O)(=O)NCCOc2ccc3c(c2)OCO3)c1 | / | 12.0 | / | / | / | /
Cc1ccc2c(c1)CC1(CN2C)C(=O)OC2(CCCCC2)OC1=O | -7.7 | -1.2 | -0.8 | 0.6 | -3.4 | -10.3
CC(=O)c1cc2ccc(O)cc2oc1=O | 10.4 | -0.2 | + | 5.3 | 2.1 | -1.9
CCn1c2ccccc2c2cc(C#N)c(N)nc21 | 17.7 | -2.3 | 106.5* | 2.7 | 6.7 | 1.5
CC1(CC(=O)N/N=C/c2ccc(-c3cccc(C(F)(F)F)c3)o2)OCCO1 | 37.0* | / | -1.8 | -2.3 | 3.1 | -1.9
O=C(Nc1ccccc1)N1CCC2(CCc3ccccc3O2)CC1 | / | -16.0 | / | / | / | /
Nc1nc(-c2cc3ccccc3oc2=O)cs1 | / | -15.0 | / | / | / | /
CCCCN1Cc2c(nc3cc(-c4ccco4)[nH]n3c2=O)C1=O | 6.1 | 3.7 | 142.5* | -2.2 | 34.0 | 17.1
CC(C)(C)Nc1ncnc2sc(-c3ccccc3)cc12 | 15.6 | -15.9 | 19.9 | -3.2 | 9.9 | -8.5
COc1ccccc1NC(=O)N1CCC(CNC(=O)C2(c3ccc(Cl)cc3)CCCC2)CC1 | / | -15.0 | / | / | / | /
COc1ccccc1[C@H]1C(c2cccc(Cl)c2)=NN(c2ccccc2)[C@@H]1CO | 9.1 | -27.4 | 46.3* | / | / | /
CCn1c2ccccc2c2cc(/C=N/NC(=O)c3ccc(O)cc3)ccc21 | 35.5* | / | 15.2 | / | 3.5 | -103.2
O=C(NCCn1nc(-c2cccs2)n(C2CC2)c1=O)c1nc2ccccc2s1 | / | -11.0 | / | / | / | /
COc1cc(/C=C/C(=O)c2ccc3c(c2)OCCO3)cc(OC)c1OC | 37.3* | 20.6 | -3.1 | 0.4 | 28.8 | 2.5
CCN(CC)c1ccc(/C=N/NC(=O)OC)c(O)c1 | 43.4* | / | 4.0 | 2.2 | 10.0 | -0.6
SMILES | GDH-TPI inh | SSB-PriA inh | Mtb FBA inh | Mtb UGM inh | Mtb bLac sens | Rv3671c inh
O=C(Cc1ccc(F)cc1)NCc1cnn2ccccc12 | / | -6.0 | / | / | / | /
N#Cc1nc(/C=C/c2ccccc2)oc1NCCCN1CCOCC1 | 25.7 | -14.1 | + | -2.3 | -1.7 | -1.7
COc1ccc(Br)c(C(=O)Nc2nc3ccccc3[nH]2)c1 | 8.3 | -12.3 | 2.2 | 3.0 | -4.9 | 0.1
CCC1CCCN1Cn1cnc2c([nH]c3ccccc32)c1=O (stereo not given) | 9.8 | 1.9 | 14.9 | 2.0 | -9.3 | 6.4
OC[C@@H]1[C@@H](c2ccccc2)C(c2ccc(F)cc2)=NN1c1ccccc1 | 4.5 | -37.4 | 45.9* | / | / | /
CCOC(=O)c1cc2c(=O)n3ccccc3nc2n(Cc2ccco2)c1=NC(=O)c1ccccc1OC | 24.4 | -6.2 | + | 2.0 | -1.4 | 5.1
O=C(Nc1ncnc2sccc12)c1sc2ccccc2c1Cl | / | -3.0 | / | / | / | /

Source: PubChem BioAssay
